Experimental data published in PubChem BioAssay (EPA / NIEHS).
Results filed as inconclusive are left out. The source made the active and inactive calls. How the source made its calls, unless noted: active means hit-call score of the fitted dose curve at least 0.9, where 1 is the maximum; inactive means score below 0.9.

Assays:
[1] = read-out: Nuclear factor erythroid 2-related factor 2 (Homo sapiens) (UniProt Q16236); assay: LTEA_HepaRG_NFE2L2: Life Technologies and Expression Analysis (LTEA) Assay for Nuclear factor erythroid 2-related factor 2 (NFE2L2) Transcription Factor using HepaRG (AID 2283527); details: mRNA level, 48 h; actives raise or lower the signal;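 on outcome: TaqMan qRT-PCR transcript level normalised to ACTB GAPDH and POLR2A housekeeping genes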
Method in brief: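 Human liver HepaRG line treated in duplicate for 48 h with an eight-point series topping at 100 uM. Gene expression of NFE2L2 by qRT-PCR, bidirectionally fitted against the vehicle control.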

[2] = read-out: succinate dehydrogenase complex iron sulfur subunit B (SDHB), SDHB (gene 6390); assay: LTEA_HepaRG_SDHB: Life Technologies and Expression Analysis (LTEA) Assay for succinate dehydrogenase complex iron sulfur subunit B (SDHB) using HepaRG (AID 2283528); details: mRNA level, 48 h; actives raise or lower the signal
Method in brief: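 A human HepaRG culture in serum-free induction medium received test chemicals for 48 h over an eight-point range capped at 100 uM. SDHB expression change was quantified by qRT-PCR.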

[3] = read-out: Signal transducer and activator of transcription 3 (Homo sapiens) (UniProt P40763); assay: LTEA_HepaRG_STAT3: Life Technologies and Expression Analysis (LTEA) Assay for Signal transducer and activator of transcription (STAT3) using HepaRG (AID 2283529); details: mRNA level, 48 h; actives raise or lower the signal
Method in brief: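 In this transcriptional endpoint, HepaRG cultures receive test chemicals at up to 100 uM for 48 h, tested in duplicate. STAT3 mRNA is normalized to ACTB, GAPDH and POLR2A.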

[4] = read-out: sulfotransferase 2A1 (SULT2A1), SULT2A1 (gene 6822); assay: LTEA_HepaRG_SULT2A1: Life Technologies and Expression Analysis (LTEA) Assay for sulfotransferase 2A1 (SULT2A1) using HepaRG (AID 2283531); details: mRNA level, 48 h; actives raise or lower the signal
Method in brief: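 Transcript levels of SULT2A1, quantified by qRT-PCR and normalized to three housekeeping genes, serve as the readout. Human HepaRG cultures receive test chemicals for 48 h at up to 100 uM in half-log steps, with 0.5% DMSO vehicle.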

[5] = read-out: Transforming Growth Factor (TGFA), TGFA (gene 7039); assay: LTEA_HepaRG_TGFA: Life Technologies and Expression Analysis (LTEA) Assay for Transforming Growth Factor (TGFA) using HepaRG (AID 2283532); details: mRNA level, 48 h; actives raise or lower the signal
Method in brief: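 Gene expression of TGFA was quantified by qRT-PCR after human HepaRG cells were treated for 48 h with test chemicals (eight concentrations, highest 100 uM, 0.5% DMSO). Activity in either direction was fitted relative to DMSO.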

[6] = read-out: Transforming Growth Factor (TGFB1), TGFB1 (gene 7040); assay: LTEA_HepaRG_TGFB1: Life Technologies and Expression Analysis (LTEA) Assay for Transforming Growth Factor (TGFB1) Transporter using HepaRG (AID 2283533); details: mRNA level, 48 h; actives raise or lower the signal
Method in brief: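 HepaRG, 48 h post-plating, switched to serum-free induction medium; chemicals 100 uM top, half-log, 8 pts, 0.5% DMSO, dup; 48 h exposure; RNA → Fluidigm TaqMan qRT-PCR; norm ACTB/GAPDH/POLR2A; bidirectional fit vs DMSO.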

[7] = read-out: TIMP1, TIMP1 (gene 7076); assay: LTEA_HepaRG_TIMP1: Life Technologies and Expression Analysis (LTEA) Assay for TIMP1 using HepaRG (AID 2283534); details: mRNA level, 48 h; actives raise or lower the signal;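 further: TaqMan qRT-PCR signal normalized to ACTB GAPDH and POLR2A housekeeping genes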
Method in brief: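 Readout is TIMP1 mRNA level measured by qRT-PCR and normalized to three housekeeping genes. Human HepaRG cells were treated for 48 h in duplicate at eight concentrations up to 100 uM (0.5% DMSO); gain or loss fitted against DMSO.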

[8] = read-out: Tumor necrosis factor receptor 1 (TNFRSF1A), TNFRSF1A (gene 7132); assay: LTEA_HepaRG_TNFRSF1A: Life Technologies and Expression Analysis (LTEA) Assay for Tumor necrosis factor receptor 1 (TNFRSF1A) using HepaRG (AID 2283535); details: mRNA level, 48 h; actives raise or lower the signal
Method in brief: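 Read-out is TNFRSF1A transcript level by TaqMan qRT-PCR, normalized to three housekeeping genes, scored as gain or loss of signal versus 0.5% DMSO. Human HepaRG cells received test chemicals for 48 h at up to 100 uM (half-log series).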

[9] = read-out: Thyroid Hormone Responsive (THRSP), THRSP (gene 7069); assay: LTEA_HepaRG_THRSP: Life Technologies and Expression Analysis (LTEA) Assay for Thyroid Hormone Responsive (THRSP) using HepaRG (AID 2283536); details: mRNA level, 48 h; actives raise or lower the signal
Method in brief: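 Cell model: human HepaRG, approx. 100,000 cells/well, 0.5% DMSO vehicle. Exposure lasts 48 h; phenobarbital 1 mM serves as induction positive control. Gene expression is measured by qRT-PCR against three endogenous control genes.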

[10] = read-out: Cellular tumor antigen p53 (Homo sapiens) (UniProt P04637); assay: LTEA_HepaRG_TP53: Life Technologies and Expression Analysis (LTEA) Assay for Tumor Protein P53 (TP53) using HepaRG (AID 2283537); details: mRNA level, 48 h; actives raise or lower the signal
Method in brief: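 Gain or loss of TP53 mRNA signal is scored relative to 0.5% DMSO after 48 h chemical treatment of HepaRG liver cells, tested in duplicate at eight half-log concentrations up to 100 uM.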

[11] = read-out: UDP glucuronosyltransferase (UGT1A1), UGT1A1 (gene 54658); assay: LTEA_HepaRG_UGT1A1: Life Technologies and Expression Analysis (LTEA) Assay for UDP glucuronosyltransferase (UGT1A1) using HepaRG (AID 2283538); details: mRNA level, 48 h; actives raise or lower the signal
Method in brief: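 HepaRG, 48 h chemical exposure (top 100 uM, half-log 8-pt, 0.5% DMSO vehicle), duplicate wells; qRT-PCR (TaqMan, Fluidigm array) for UGT1A1 mRNA, housekeeping-normalized; bidirectional curve fit vs DMSO baseline.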

[12] = read-out: UDP glucuronosyltransferase (UGT1A6), UGT1A6 (gene 54578); assay: LTEA_HepaRG_UGT1A6: Life Technologies and Expression Analysis (LTEA) Assay for UDP glucuronosyltransferase (UGT1A6) using HepaRG (AID 2283539); details: mRNA level, 48 h; actives raise or lower the signal
Method in brief: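 HepaRG, 48 h post-plating switch to serum-free induction medium; chemical 48 h, 100 uM top, half-log x8, duplicate, 0.5% DMSO. Phenobarbital 1mM induction control. UGT1A6 mRNA by TaqMan qRT-PCR; gain/loss fit vs DMSO.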

[13] = read-out: X-box binding protein 1 (XBP1), XBP1 (gene 7494); assay: LTEA_HepaRG_XBP1: Life Technologies and Expression Analysis (LTEA) Assay for X-box binding protein 1 (XBP1) using HepaRG (AID 2283540); details: mRNA level, 48 h; actives raise or lower the signal
Method in brief: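 Transcript levels of XBP1, measured by qRT-PCR and normalised to three housekeeping genes, were fitted bidirectionally relative to 0.5% DMSO controls. Human HepaRG cells received eight-point half-log dilutions from 100 uM for 48 h.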

[14] = LTEA_HepaRG_LDH_cytotoxicity: Cytotoxicity Assessment in the Life Technologies and Expression Analysis (LTEA) Assay (AID 2283563; active means hit-call score of the fitted dose curve at least 0.9, where 1 is the maximum)
Method in brief: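 Cells were thawed and plated for 48 h. Medium was then replaced with serum-free induction medium. Chemicals (8 half-log points, maximum 100 uM, 0.5% DMSO) were added in duplicate for 48 h, after which spent medium was assayed for LDH.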

[15] = ATG_XTT_Cytotoxicity: Cytotoxicity Assessment in the Attagene TRANS-FACTORIAL HepG2 Assay (AID 2283584; active means hit-call score of the fitted dose curve at least 0.9, where 1 is the maximum)
Method in brief: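 Cells: human HepG2, transiently transfected with MRTU reporter constructs. Exposure 24 h. Readout: XTT, cell number. Baseline/neg ctrl DMSO; loss-of-signal scored.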

[16] = TOX21_p53_BLA_p3_viability: Viability Assessment in the Tox21 HCT-116 p53 Agonism Beta-lactamase Assay, Phase 3 (AID 2283593; active means hit-call score of the fitted dose curve at least 0.9, where 1 is the maximum;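 further: cells exposed to compound for 16 h before reading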)
Method in brief: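 HCT-116 cells (4000/well) rested 5 h at 37C, then got DMSO compounds by pin tool (217-fold dilution) for 16 h at 37C, 5% CO2. After the bla read, CellTiter-Glo was added and luminescence read at 30 min, room temperature.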

[17] = target: Cellular tumor antigen p53 (Homo sapiens) (UniProt P04637); assay: TOX21_p53_BLA_p3_ratio: Tox21 HCT-116 p53 Agonism Beta-lactamase Assay, Ratio, Phase 3 (AID 2283596; active means hit-call score of the fitted dose curve at least 0.9, where 1 is the maximum)
Cellular tumor antigen p53 (Homo sapiens), sequence (P04637 whole entry, looked up): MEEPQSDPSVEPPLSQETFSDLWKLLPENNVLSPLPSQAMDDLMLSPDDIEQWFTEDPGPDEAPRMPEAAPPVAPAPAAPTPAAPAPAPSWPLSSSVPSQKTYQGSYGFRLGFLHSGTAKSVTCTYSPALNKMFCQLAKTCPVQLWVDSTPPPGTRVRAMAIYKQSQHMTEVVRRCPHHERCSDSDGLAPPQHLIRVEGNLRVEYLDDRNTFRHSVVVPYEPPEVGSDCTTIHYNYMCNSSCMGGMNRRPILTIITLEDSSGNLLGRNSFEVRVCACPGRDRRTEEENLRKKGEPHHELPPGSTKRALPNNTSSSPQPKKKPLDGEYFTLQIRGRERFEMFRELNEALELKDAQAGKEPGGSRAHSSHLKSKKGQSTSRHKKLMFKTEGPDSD
Method in brief: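 Cells were seeded at 4000/well, rested 5 h at 37C, then dosed with DMSO compound solutions (217-fold dilution) for 16 h. CCF4-AM substrate was loaded for 2 h at room temperature, and the 460/530 nm emission ratio was fitted for gain of signal versus DMSO.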

[18] = TOX21_p53_BLA_p4_viability: Viability Assessment in the Tox21 HCT-116 p53 Agonism Beta-lactamase Assay, Phase 4 (AID 2283597; active means hit-call score of the fitted dose curve at least 0.9, where 1 is the maximum;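 further: hits lower the luminescence signal meaning cytotoxicity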)
Method in brief: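 Readout: ATP luminescence (CellTiter-Glo), measured 30 min after reagent addition at RT. The reagent followed a 2 h CCF4-AM incubation, and the cells had been exposed to compound for 16 h at 37C.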

[19] = read-out: solute carrier (SLCO1B1), SLCO1B1 (gene 10599); assay: LTEA_HepaRG_SLCO1B1: Life Technologies and Expression Analysis (LTEA) Assay for solute carrier (SLCO1B1) using HepaRG (AID 2283530); details: mRNA level, 48 h; actives raise or lower the signal
Method in brief: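 HepaRG, serum-free induction medium, 48 h dosing, 8-pt half-log from 100 uM, 0.5% DMSO vehicle, duplicates. Readout: SLCO1B1 mRNA, qRT-PCR, ACTB/GAPDH/POLR2A normalization; up or down fit vs DMSO.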

Nuclear factor erythroid 2-related factor 2 (Homo sapiens), sequence (Q16236 whole entry, looked up): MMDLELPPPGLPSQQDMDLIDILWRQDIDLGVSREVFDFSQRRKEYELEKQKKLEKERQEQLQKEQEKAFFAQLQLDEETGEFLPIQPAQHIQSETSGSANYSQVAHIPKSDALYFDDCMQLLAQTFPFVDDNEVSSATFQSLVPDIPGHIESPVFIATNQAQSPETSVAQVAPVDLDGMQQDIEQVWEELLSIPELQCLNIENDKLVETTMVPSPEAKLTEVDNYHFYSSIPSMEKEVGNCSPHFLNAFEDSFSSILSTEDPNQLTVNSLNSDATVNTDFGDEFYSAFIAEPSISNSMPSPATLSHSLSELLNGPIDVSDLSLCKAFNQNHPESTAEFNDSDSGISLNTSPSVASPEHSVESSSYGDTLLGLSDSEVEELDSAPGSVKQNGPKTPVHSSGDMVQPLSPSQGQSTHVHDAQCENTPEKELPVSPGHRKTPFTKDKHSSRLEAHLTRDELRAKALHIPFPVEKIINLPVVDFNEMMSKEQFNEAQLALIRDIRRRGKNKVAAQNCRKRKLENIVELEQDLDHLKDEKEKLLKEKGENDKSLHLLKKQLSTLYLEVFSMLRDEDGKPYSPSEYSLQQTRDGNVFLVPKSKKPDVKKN
Signal transducer and activator of transcription 3 (Homo sapiens), sequence (P40763 whole entry, looked up): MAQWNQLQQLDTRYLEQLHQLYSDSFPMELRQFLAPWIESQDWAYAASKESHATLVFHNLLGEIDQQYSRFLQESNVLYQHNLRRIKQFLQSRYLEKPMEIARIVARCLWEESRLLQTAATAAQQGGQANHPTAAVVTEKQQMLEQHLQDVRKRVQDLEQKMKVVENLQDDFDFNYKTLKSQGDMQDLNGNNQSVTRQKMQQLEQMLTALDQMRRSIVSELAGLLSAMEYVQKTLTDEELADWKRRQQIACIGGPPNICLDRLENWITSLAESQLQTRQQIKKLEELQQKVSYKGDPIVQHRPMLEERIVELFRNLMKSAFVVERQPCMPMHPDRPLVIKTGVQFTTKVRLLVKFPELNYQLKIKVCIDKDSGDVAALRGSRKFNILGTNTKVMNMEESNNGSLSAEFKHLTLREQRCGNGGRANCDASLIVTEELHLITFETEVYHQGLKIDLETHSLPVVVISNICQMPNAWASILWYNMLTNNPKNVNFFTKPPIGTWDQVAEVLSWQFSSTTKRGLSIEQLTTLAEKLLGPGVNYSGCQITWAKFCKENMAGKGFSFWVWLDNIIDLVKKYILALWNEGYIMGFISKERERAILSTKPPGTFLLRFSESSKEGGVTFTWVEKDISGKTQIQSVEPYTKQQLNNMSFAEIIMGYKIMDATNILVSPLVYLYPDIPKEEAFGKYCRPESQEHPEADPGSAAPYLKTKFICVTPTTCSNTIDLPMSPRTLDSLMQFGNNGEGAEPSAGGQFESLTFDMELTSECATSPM

With `CCN(Cc1c(F)cccc1Cl)c1c([N+](=O)[O-])cc(C(F)(F)F)cc1[N+](=O)[O-]` the AC50 [1] was 50 µM (active), the outcome [2] was “inactive” and the outcome [3] was “inactive”. The outcome [4] was “inactive”, the outcome [5] was “inactive” and the outcome [6] was “inactive”. For the same molecule, the outcome [7] was “inactive”, the outcome [8] was “inactive” and the AC50 [9] was 22.8 µM (active). The AC50 [10] was 30.3 µM (active), the AC50 [11] was 7.12 µM (active) and the outcome [12] was “inactive”. For the same molecule, the outcome [13] was “inactive”, the outcome [14] was “inactive” and the outcome [15] was “inactive”. The outcome [16] was “inactive”, the outcome [17] was “inactive” and the AC50 [18] was 26.3 µM (active).
For `C[C@]12C[C@H](O)[C@H]3[C@@H](CCC4=CC(=O)CC[C@@]43C)[C@@H]1CC[C@@H]2C(=O)CO`, the outcome [1] was “inactive”, the outcome [2] was “inactive” and the outcome [3] was “inactive”. The AC50 [4] was 66.4 µM (active), the outcome [5] was “inactive” and the outcome [6] was “inactive”. For the same molecule, the outcome [7] was “inactive”, the outcome [8] was “inactive” and the AC50 [9] was 50 µM (active). The outcome [10] was “inactive”, the AC50 [11] was 50 µM (active) and the outcome [12] was “inactive”. The outcome [13] was “inactive”, the outcome [14] was “inactive” and the outcome [15] was “inactive”. The outcome [16] was “inactive”, the outcome [17] was “inactive” and the outcome [18] was “inactive”.
In the case of `C=CCOC(Cn1ccnc1)c1ccc(Cl)cc1Cl` (stereo unspecified), the AC50 [1] is reported as 21.8 µM (active), the outcome [2] is reported as “inactive” and the outcome [3] is reported as “inactive”. The AC50 [19] was 35 µM (active), the AC50 [4] was 36.4 µM (active) and the AC50 [5] was 50 µM (active). For the same molecule, the outcome [6] was “inactive”, the outcome [7] was “inactive” and the AC50 [8] was 77.8 µM (active). For the same molecule, the AC50 [9] was 36.2 µM (active), the AC50 [10] was 12.2 µM (active) and the AC50 [11] was 77.5 µM (active). For the same molecule, the AC50 [12] was 72.4 µM (active), the outcome [13] was “inactive” and the outcome [15] was “inactive”.
